High-throughput results as filed in PubChem.
In the library only some 3.7% were active in any assay of this set; here they are far more common.
GALK inhibitor: qHTS Assay for Inhibitors of Human Galactokinase (GALK): NCGC Sytravon Library Screen. P51570. Potency, µM (titrated, usually from 57.5 µM), for the others: at the top dose activity, negative = inhibition, hits mostly inhibitors. recombinant GALK, Kinase-Glo ATP luminescence, 1 h. 44,000 tested, under 10 active;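 note: plate controls were full GALK reaction for no effect and reaction lacking GALK for full effect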
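5 nM GALK; 35 uM ATP; 100 uM D-galactose; 20 mM HEPES pH 8.0, 5 mM MgCl2, 60 mM NaCl, 1 mM DTT, 0.01% BSA; 1 h RT; Kinase-Glo Plus luminescence.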
FH mod: Identification of activators of human fumarate hydratase by quantitative high-throughput screening; Fumarate hydratase, mitochondrial (Homo sapiens), P07954; FH coupled MDH/diaphorase resazurin fluorescence, 15 min; Potency, µM (top dose mostly 79.9 µM), without a hit: top-dose activity change, negative = inhibition, most hits filed as inhibitors; 54,000 compounds, 0.22% hits; AID 1347055, 2019; note: potency is the fitted concentration of half-maximal effect; % is set by controls: 0 for no effect and ±100 for the full control effect; the screen sought activators but most active calls are inhibition curves; nearly all actives have a fitted effect of over 45% in size
B2AR arrestin ag: qHTS assay of beta-arrestin-biased ligands of beta2-adrenergic receptor: NCGC Sytravon Library Screen | AID 1347077, 2019 | HTLA Tango cells, beta-arrestin recruitment, luciferase luminescence, 18 h | Potency, µM (top dose mostly 46.1 µM), usual class: activators | 44,000 tested, under 10 active | Beta-2 adrenergic receptor (Homo sapiens), P07550;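 note: potency is the fitted concentration of half-maximal effect; 0% = DMSO and full agonism = EC100 isoproterenol or metaproterenol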
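First, Tango cells carrying beta2-AR and beta-arrestin fusions received compound up to 46 microM. After 18 hr at 37 degrees C, luciferase substrate was added for 15 minutes, then luminescence gave %Activity for curve fitting.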
GPR32 ag: qHTS for Agonists of Human Resolvin D1 Receptor DRV1 | Probable G-protein coupled receptor 32 (Homo sapiens), O75388 | CHO-K1 GPR32 beta-arrestin PathHunter luminescence, 90 min; zero percent set by DMSO-only wells | activation, % at 76.9 µM | 48,000 compounds, 2.5% hits | AID 1346428, 2018;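 active = activation of at least 60% and not above a set upper limit, about 1 call in 100 departs from these limits; inconclusive = activation of 40% to 60%, or above that upper limit; inactive = activation under 40%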; note: 0% is about no effect
Target sequence (O75388 whole entry, looked up): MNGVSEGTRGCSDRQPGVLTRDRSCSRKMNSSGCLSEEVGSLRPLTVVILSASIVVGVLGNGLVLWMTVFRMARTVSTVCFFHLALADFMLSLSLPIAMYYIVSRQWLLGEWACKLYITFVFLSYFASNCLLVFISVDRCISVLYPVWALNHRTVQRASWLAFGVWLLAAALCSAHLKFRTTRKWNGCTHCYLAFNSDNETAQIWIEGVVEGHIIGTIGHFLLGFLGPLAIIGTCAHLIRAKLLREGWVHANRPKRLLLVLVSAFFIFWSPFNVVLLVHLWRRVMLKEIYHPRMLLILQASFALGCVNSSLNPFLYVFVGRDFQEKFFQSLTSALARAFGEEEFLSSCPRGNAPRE
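Agonism was scored as beta-arrestin recruitment to ProLink-fused GPR32 in stably transfected CHO-K1 cells, giving a chemiluminescent beta-Gal signal; compounds were incubated 90 min at 37 °C.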
NTMT1 inh: Primary qHTS for Inhibitors of N-terminal methyltransferase 1 (NTMT1): MTaseGlo Assay | N-terminal Xaa-Pro-Lys N-methyltransferase 1 (Homo sapiens), Q9BV86 | NTMT1 MTase-Glo SAH luminescence, purified enzyme | Potency, µM (doses to about 114 µM), inactives show top-dose activity change, negative = inhibition, hits mostly inhibitors | 59,000 compounds, 2.5% hits;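 note: potency is the fitted concentration of half-maximal effect; plate controls were DMSO vehicle for no effect and no enzyme for full effect; nearly all actives have a fitted effect of over 65% in size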
PTAP-TSG101 blk: qHTS Validation Assay for Inhibitors of HIV-1 Budding by Blocking the Interaction of PTAP/TSG101: Sytravon Library Screen; Potency, µM (top dose mostly 115 µM), most hits filed as inhibitors; Tumor susceptibility gene 101 protein (Homo sapiens), Q99816; 44,000 tested, under 10 active; Fluorescence polarization, FITC-PTAP peptide/Tsg101, 20 min; note: potency is the fitted concentration of half-maximal effect; 0% is about no effect
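qHTS FP binding, 20 min r.t.: 10 uM Tsg101 domain + 50 nM FITC-PTAP peptide, pH 7.5 HEPES buffer with TCEP and EDTA.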
CLK4 inh: Confirmation Assay for Inhibitors of CDC-like Kinase 4 (Kinase-Glo Assay): SAR round 2; 90 compounds, 90% hits; Potency, µM (top dose mostly 76.9 µM), for inactives: at the highest dose activity, negative = inhibition, hits mostly inhibitors; shares compounds with NTMT1 inh; recombinant Clk4, Kinase-Glo ATP luminescence, 4.5 h
NNMT inh: Counterscreen qHTS for Inhibitors of N-terminal methyltransferase 1 (NTMT1): NNMT MTaseGlo assay; shares compounds with NTMT1 inh; NNMT MTase-Glo luminescence, SAH detection; Potency, µM (series often up to 57.1 µM), without a hit: top-dose activity, negative = inhibition, most hits filed as inhibitors; 120 compounds, 10% hits; AID 1645878, 2021
Active calls of the source: *; i = inactive; ? = inconclusive; / = no result given; [ ] = dose if it differs, or a comment. Unless noted, calls come from the whole dose curve; as a rule, active = well fitted curve in the direction sought with a large enough effect; inconclusive = small, poorly fitted or top-dose-only effect, or another doubt; inactive = no such curve, though single readings can be large; an effect the other way counts as inactive or inconclusive.

SMILES	GALK inhibitor	FH mod	B2AR arrestin ag	GPR32 ag	NTMT1 inh	PTAP-TSG101 blk	NNMT inh	others
O=C(NCCN1CCCC1)c1cc(-c2ccc(CN3CCOCC3)cc2)nc2ccc(F)cc12	/	10.3%[53.3 µM]	/	/	-16.1%[29.8 µM]	/	-14.0%[28.6 µM]
COC(=O)C1=C(C)NC(C)=C(C(=O)O[C@@H]2CCCN(Cc3ccccc3)C2)[C@@H]1c1cccc([N+](=O)[O-])c1	/	?	/	-5.0	?	/	2.7%
O=C(O)CSc1cc(NS(=O)(=O)c2ccc(Br)cc2)c2ccccc2c1O	/	15.8µM*	/	/	28.2µM*	/	?
COc1cc(OC)c(/C=C2/C(=O)Nc3ccccc32)c(OC)c1	/	-22.7%[53.3 µM]	/	2.2	/	/	/
CC(C)CC(=O)OC1OC=C(CO[C@@H]2O[C@H](CO)[C@@H](O)[C@H](O)[C@H]2O)C2CC(O)C(O)(CO)C12 (some centres undefined)	/	0.4%[53.3 µM]	/	/	9.4%[29.8 µM]	/	/
COc1ccc(OCC(=O)N2CCC(c3nc4ccccc4s3)CC2)cc1	-0.3%	-1.5%	i	46.8	-4.3%	i	/
CC(C)(C)c1ccc(-c2nc3ccccc3[nH]2)cc1	/	0.4%[53.3 µM]	/	/	10µM*	/	?
Cc1ccc(CN(C)c2ncnc3ccc(-c4ccc(CO)o4)cc23)o1	/	/	/	/	?	/	/	CLK4 inh=0.0654µM*
C=Cc1cc(O)cc2nc(-c3ccc(O)c(F)c3)oc12	/	-17.5%	/	/	12.6µM*	/	?
O=C(O)c1ccc(O)c2ncc(N3CCCN(C4CCCC4)CC3)cc12	/	/	/	/	-1.5%	/	/
CC1CCC2C(C(=O)O)=CC3CC(C)(C)CC132 (centres undefined)	/	-3.5%	/	/	6.5%[57.5 µM]	/	/
Cc1ccsc1CN(C)c1ncnc2ccc(-c3ccc(COC(=O)N(C)C)o3)cc12	/	/	/	/	/	/	/	CLK4 inh=1.46µM*
CC(=O)Nc1sc2c(c1-c1ccc(C(F)(F)F)cc1)CCNC2	/	/	/	/	-1.8%	/	/
Cc1ccc(OCCn2c(COc3ccc(Cl)cc3)nc3ccccc32)cc1	6.7%	-6.1%	i	9.2	4.6%	i	/
